Compounds without any hit were thinned out: in the full panel of roughly 79,000, 15% have a hit. Cut-off read from the data, not from the text of the source: active = growth inhibition above about 70%; inactive = the rest.
How the values were obtained:
[1] = NCI Yeast Anticancer Drug Screen. Data for the rad50 strain (AID 155);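 note: 0% = growth of vehicle-only cultures of the same strain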; details: S. cerevisiae rad50 strain growth inhibition; at 50.0 µM; hits give high values
Summary of the method: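 Compounds were tested on a yeast strain with an engineered DNA damage repair alteration; the reported value is growth inhibition normalised to vehicle treatment.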

[2] = NCI Yeast Anticancer Drug Screen. Data for the mec2-1 strain (AID 157); details: S. cerevisiae mec2-1 strain, at 50.0 µM, hits give high values
Summary of the method: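 Strain: mec2-1 (DNA repair/cell cycle alteration). Compound exposure, then growth measured; inhibition expressed relative to vehicle.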

[3] = NCI Yeast Anticancer Drug Screen. Data for the sgs1 mgt1 strain (AID 161);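 note: 0% = growth of cultures given vehicle only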; details: S. cerevisiae sgs1 mgt1 strain, at 50.0 µM, hits give high values
Summary of the method: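 Read-out: growth inhibition vs vehicle controls. Cells: mutant yeast strain deficient in DNA damage repair.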

[4] = NCI Yeast Anticancer Drug Screen. Data for the cln2 rad14 strain (AID 165);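 note: 0% = growth equal to vehicle treated cultures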; details: S. cerevisiae cln2 rad14 strain, at 50.0 µM, hits give high values
Summary of the method: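 Compounds are applied to the cln2 rad14 yeast strain, and growth is then compared with that of vehicle-treated cultures to give inhibition.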

[5] = NCI Yeast Anticancer Drug Screen. Data for the bub3 strain (AID 167); details: S. cerevisiae bub3 mutant strain, at 50.0 µM, hits give high values
Summary of the method: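 Growth of a checkpoint-deficient yeast mutant is measured after compound exposure. Values represent inhibition relative to vehicle.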

[6] = NCI Yeast Anticancer Drug Screen. Data for the mlh1 rad18 strain (AID 175); details: S. cerevisiae mlh1 rad18 strain growth inhibition; at 50.0 µM; hits give high values
Summary of the method: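 Read-out is yeast growth inhibition, calculated against vehicle-only controls. The compound was applied to a strain engineered with DNA damage repair alterations.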

Measured: growth inhibition

CC1(C)N=C(N)N=C(N)N1c1cccc(OCCCOc2ccc([N+](=O)[O-])cc2)c1
inactive: [1] -31.9% | [2] -23.6% | [3] -17.1% | [4] -44.9% | [5] -7.8% | [6] -26.4%

C[s+]1c2ccccc2c2ccccc21
inactive: [1] -65.8% | [2] -46.4% | [3] -32.9% | [4] -22.6% | [5] -13.2% | [6] -49.8%

CC(C)CC(CC(C)C)OC(=O)Nc1ccccc1
inactive: [1] -1% | [2] 17.3% | [3] 9.05% | [4] 33.6% | [5] 30.1% | [6] 25.9%

From PubChem BioAssay (NCI)
